This excerpt belongs to a sample that is enriched for hits.
U2OS ROS induce: ROS inducers in U2OS cancer cells, primary screen, cell-based, H2DCF-DA fluorescence; U2OS ROS induction; ROS induction (% of piperlongumine), % at 10 µM; hit rate 2% among 46,000; AID 624156, 2012; in the data active = ROS induction above about 79%, passing the limit was not always enough;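 also: 0% = DMSO vehicle median and 100% = reference compound median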
* = called active by the depositor.

SMILES	U2OS ROS induce
CCOC(=O)c1ccc(Nc2ncnc3ccccc23)cc1	-10
COc1cc(O)c2c(=O)c(OC)c(-c3ccc(OC)c(OC)c3)oc2c1	59
COc1ccc2nc3c(nc2c1)-c1cccc2cccc-3c12	72
COc1cc(OC)c(NC(=O)c2c(C)nn(-c3ccccc3)c2-n2cccc2)cc1Cl	26
N#Cc1cc2c(=O)n3ccccc3nc2n(CCc2ccccc2)c1=O	22
Cc1cc(NC(=O)c2nn3c(C(F)(F)F)cc(-c4ccccc4)nc3c2Cl)nn1CC(=O)N1CCOCC1	-18
N#Cc1c(OCC(F)(F)F)ccc(S(=O)(=O)N2CCCC2)c1OCC(F)(F)F	6
COC(=O)COc1ccc2c(=O)c(Oc3ccc(OC)cc3)coc2c1	22
C[C@H]1CN([C@@H](C)CO)C(=O)Cc2cc(NS(=O)(=O)c3cn(C)cn3)ccc2O[C@H]1CN(C)S(=O)(=O)c1cn(C)cn1	-5
COc1cccc(-c2cnc3c(c2)C(=O)N([C@H](C)CO)C[C@H](C)[C@H](CN(C)C(=O)Nc2ccc4c(c2)OCO4)O3)c1	94*
COc1ccc(C#Cc2ccc3c(c2)[C@]2(C(=O)N3)[C@H](c3ccccc3OCCO)N3[C@H](c4ccccc4)[C@H](c4ccccc4)OC(=O)[C@H]3[C@@H]2C(=O)N2CCc3cc(OC)c(OC)cc3C2)cc1	64
COc1ccc(/C=C2\OC(=S)N(C)C2=O)cc1	-6
Cc1cccn2c(=O)c3cc(C(=O)NCC4CCCO4)c(=N)n(C4CCCCC4)c3nc12 (stereo not given)	96*
Cc1noc(C)c1S(=O)(=O)Nc1cccc2c1O[C@@H](CN(C)S(=O)(=O)c1ccc(Cl)cc1)[C@@H](C)CN([C@H](C)CO)C2=O	24
NC(=O)c1c(NC(=O)c2cnn3c(C(F)(F)F)cc(-c4cccs4)nc23)sc2c1CCCC2	-18
CCOC(=O)c1cnc2ccccc2c1NCCc1ccccc1	113*
N#Cc1sc2nc(-c3ccncc3)ccc2c1N	38
C[C@@H]1CN([C@H](C)CO)C(=O)c2cc(NC(=O)c3ccncc3)ccc2O[C@@H]1CN(C)Cc1ccc(-c2ccccc2)cc1	113*
C=CCn1c(SCC(N)=O)nnc1-c1ccc(Br)cc1	-8
C[C@@H]1CN([C@@H](C)CO)C(=O)Cc2cc(NC(=O)c3ccncc3)ccc2O[C@@H]1CN(C)C(=O)Nc1ccc(C(F)(F)F)cc1	6
COc1ccc(C#Cc2cnc3c(c2)C(=O)N([C@H](C)CO)C[C@H](C)[C@H](CN(C)C(=O)Nc2ccccc2)O3)cc1OC	37
COc1c(OC)c(O)c2c(=O)c(O)c(-c3ccccc3)oc2c1OC	10
C=CCNC(=O)[C@H]1[C@@H]2C(=O)O[C@@H](c3ccccc3)[C@@H](c3ccccc3)N2[C@@H](c2ccccc2OCCO)[C@]12C(=O)Nc1ccc(C#CC3(O)CCCCCC3)cc12	102*
Oc1[nH]c2ccccc2c1C=NCc1ccccc1	-12
CC(C)CNc1ncnc2c1c(-c1ccccc1)cn2-c1ccccc1	50
SMILES	U2OS ROS induce
COCCOC(=O)N1C(=O)[C@@]2(c3cc(C#CC4(O)CCCCCC4)ccc31)[C@H](C(N)=O)[C@H]1C(=O)O[C@H](c3ccccc3)[C@H](c3ccccc3)N1[C@@H]2c1ccccc1OCCO	31
Cc1cc(I)ccc1NC(=O)CN(c1cccc(F)c1)S(C)(=O)=O	46
COc1ccc(S(=O)(=O)N(CC(N)=O)c2ccc(C)cc2)cc1Br	-7
COc1ccc(CN(C)C[C@@H]2Oc3ccc(NS(=O)(=O)c4cn(C)cn4)cc3CC(=O)N([C@H](C)CO)C[C@H]2C)cc1	95*
CCCCC1CCC(C(=O)N(Cc2sccc2C)C2CCS(=O)(=O)C2)CC1 (stereo not given)	14
COc1ccc(S(=O)(=O)Nc2ccc3c(c2)C(=O)N([C@@H](C)CO)C[C@H](C)[C@H](CN(C)S(C)(=O)=O)O3)cc1	-14
CCC(Sc1nncn2c1cc1occc12)C(=O)Nc1ccccc1OC (stereo not given)	50
C[C@@H]1CN([C@H](C)CO)C(=O)Cc2cc(NS(=O)(=O)c3ccccc3)ccc2O[C@H]1CN(C)C(=O)NC1CCCCC1	4
C[C@@H]1CN([C@@H](C)CO)C(=O)c2cccc(NC(=O)Nc3ccc(F)cc3)c2O[C@H]1CN(C)Cc1ccc2c(c1)OCO2	115*
O=C(CCn1cccc(C(F)(F)F)c1=O)Sc1ccccc1	-6
CCOC(=O)c1cnc2ccc(OCC)cc2c1NCCCN1CCOCC1	52
Cc1cc(C(F)F)n2nc(C(=O)Nc3c(C)nn(Cc4ccc(Cl)cc4)c3C)nc2n1	-4
CSc1cccc(NC(=S)NCCN(C2CCCCC2)C2CCCC2)c1	24
O=C(CSc1ncnc2c1nnn2Cc1ccccc1)NCc1ccccc1	25
C[C@@H]1CN([C@H](C)CO)C(=O)c2cc(NC(=O)Cc3ccccc3)ccc2O[C@H]1CN(C)Cc1ccc(-c2ccccc2)cc1	100*
O=C1c2ccccc2-c2c(NCCc3ccccc3)c(=O)[nH]c3cccc1c23	813*
C[C@@H]1CN([C@@H](C)CO)C(=O)c2cccc(NS(=O)(=O)c3ccccc3)c2O[C@@H]1CN(C)Cc1ccc(Cl)c(Cl)c1	1
CCC1(CC)C(=O)N(CC(=O)OC)C(=O)N(C)C1=S	1
COc1ccc(-c2cnc3c(c2)C(=O)N([C@H](C)CO)C[C@H](C)[C@H](CN(C)C(=O)Nc2ccc4c(c2)OCO4)O3)cc1	33
C=CCN1Cc2ccccc2[C@@H]2OC(c3ccc(OCCCO)cc3)=N[C@]2(Cc2ccccc2)C1=O	36
Cc1ccc(S[C@]2(C(=O)NC(C)C)CC(=O)N(C(C)C)[C@@H]2c2ccc(CO)cc2I)cc1	176*
COc1ccc(C2CC(=O)c3c(O)cc(O[C@@H]4O[C@H](CO)[C@@H](OC5OCC(O)(CO)C5O)[C@H](O)[C@H]4O)cc3O2)cc1 (stereo not given in full)	-5
CCOC(=O)c1cnc2c(ccc3ccccc32)c1NCC(C)C	15
Cc1ccc(C(=O)Nc2ccc(-c3cn4c(n3)SCC4)cc2)cc1C	-5
Cc1cc(C)c2c(-n3cccc3)c(C(=O)N3CCC(C)CC3)sc2n1	39
SMILES	U2OS ROS induce
COCCOC(=O)N1C(=O)[C@@]2(c3ccccc31)[C@H](c1ccc(OCCO)cc1)N1[C@H](c3ccccc3)[C@H](c3ccccc3)OC(=O)[C@H]1[C@@H]2C(=O)NC[C@H](O)c1ccccc1	189*
C[C@@H]1CN([C@@H](C)CO)C(=O)Cc2cc(NS(=O)(=O)c3cn(C)cn3)ccc2O[C@@H]1CN(C)CC1CC1	-4
Cc1noc(C)c1NC(=O)N(C)C[C@@H]1Oc2ccc(NC(=O)CCN3CCOCC3)cc2C(=O)N([C@H](C)CO)C[C@@H]1C	-10
CN(C)CCNC(=O)c1cc2c(s1)-c1ccccc1S(=O)(=O)C2	8
C=CCNC(=O)[C@@H]1[C@H]2C(=O)O[C@H](c3ccccc3)[C@H](c3ccccc3)N2[C@H](c2ccccc2OCCO)[C@@]12C(=O)Nc1ccc(C#CC3=CCCCC3)cc12	-7
O=C1O[C@@H](c2ccccc2)[C@@H](c2ccccc2)N2[C@@H](c3ccccc3OCCO)[C@]3(C(=O)Nc4ccc(C#CC5(O)CCCCCC5)cc43)[C@@H](C(=O)O)[C@H]12	0

Compound activity (PubChem)
